Bioassay records: PubChem BioAssay, National Center for Advancing Translational Sciences (NCATS)
An excerpt weighted towards active compounds, which were near 7.5% of everything screened.
NPC1 prom act – qHTS Assay for NPC1 Promoter Activators; Huh7 NPC1 promoter luciferase reporter, 24 h; Potency, µM (highest dose often 9.22 µM), for inactives: top-dose activation, hits mostly activators; 320,000 compounds, 2.4% hits; further: % of control where 0% means no effect; nearly all actives have a fitted effect of over 60% in size
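Huh7 cells stably carrying NPC1 promoter–luciferase, plated in Opti-MEM with 10% FBS for 2 h, were exposed to compound in DMSO for 24 h at 37 °C; luciferase reagent was added for 10 min and luminescence read.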
Luc counter – Counterscreen for Luciferase (Kinase-Glo TM) Inhibition. Luciferin 4-monooxygenase (Photuris pensylvanica), Q27757. Kinase-Glo luciferase, ATP luminescence, 8 min. Potency, µM (doses to about 38.3 µM), for the others: at the highest dose activity change, negative = inhibition, actives largely listed as inhibitors. 200,000 compounds, 0.28% hits. AID 1379, 2008; further: on the % scale 0 is the no-effect control and ±100 the full control effect; nearly all actives have a fitted effect of over 60% in size
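Compound is pinned into ATP-containing buffer (10 uM ATP, imidazole pH 7.2, 7 mM MgCl2). Kinase-Glo luciferase reagent is then added. Light output is recorded following an 8-min room-temperature incubation.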
SMN2 splice up – qHTS Assay for Enhancers of SMN2 Splice Variant Expression; 210,000 compounds, 2.8% hits; AID 1458, 2008; Potency, µM (series often up to 46.1 µM), for the others: top-dose activity change, positive = activation, hits mostly activators; HEK293 SMN2-luciferase splicing reporter, luminescence, 30-36 h; further: % of control where 0% means no effect; nearly all actives have a fitted effect of over 55% in size
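HEK293 cells carry an SMN2 minigene-luciferase reporter in which exon 7 inclusion puts luciferase in frame. Cells were seeded at 2000 cells/well, attached for 10-12 hours, then exposed to compounds for 30-36 hours at 37C before ONE-Glo luminescence.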
Rab9 promoter act – qHTS Assay for Rab9 Promoter Activators; Huh7 Rab9 promoter-luciferase reporter, luminescence, 24 h; Potency, µM (highest dose often 9.22 µM), for the others: at the highest dose activation, negative = inhibition, usual class: activators; 320,000 compounds, 2.8% hits; further: % of control where 0% means no effect; nearly all actives have a fitted effect of over 60% in size
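Luciferase signal after 10 min detection reagent at ambient indicates Rab9 promoter upregulation; stably transfected Huh7 cells were treated 24 h with compound in DMSO at 37 °C, 5% CO2.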
ELG1 genotoxic – qHTS screen for small molecules that induce genotoxicity in human embryonic kidney (HEK293T) cells expressing luciferase-tagged ELG1; AID 504466, 2011; HEK293T ELG1-luciferase reporter, luminescence, 16 h; 330,000 compounds, 1.3% hits; Potency, µM (titrated, usually from 46 µM), for the others: at the highest dose activity change, positive = activation, usual class: activators; further: % of control where 0% means no effect; nearly all actives have a fitted effect of over 60% in size
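Genotoxicity was scored as increased ELG1-luciferase reporter signal, measured by ONE-Glo luminescence (30 min, room temperature). Compound or vehicle exposure of the HEK293T reporter cells lasted 16 hr at 37°C.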
FLuc modulator – qHTS profiling assay for firefly luciferase inhibitor/activator using purifed enzyme and Km concentrations of substrates (counterscreen for miR-21 project) | purified FLuc, Km substrates, luminescence inhibition | Potency, µM (titrated, usually from 57.5 µM), for the others: at the highest dose activity change, negative = inhibition, most hits filed as inhibitors | 360,000 compounds, 6.9% hits;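 further: plate controls were vehicle for no effect and reference inhibitor for full effect; nearly all actives have a fitted effect of over 55% in size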
Target sequence (P08659 whole entry, looked up): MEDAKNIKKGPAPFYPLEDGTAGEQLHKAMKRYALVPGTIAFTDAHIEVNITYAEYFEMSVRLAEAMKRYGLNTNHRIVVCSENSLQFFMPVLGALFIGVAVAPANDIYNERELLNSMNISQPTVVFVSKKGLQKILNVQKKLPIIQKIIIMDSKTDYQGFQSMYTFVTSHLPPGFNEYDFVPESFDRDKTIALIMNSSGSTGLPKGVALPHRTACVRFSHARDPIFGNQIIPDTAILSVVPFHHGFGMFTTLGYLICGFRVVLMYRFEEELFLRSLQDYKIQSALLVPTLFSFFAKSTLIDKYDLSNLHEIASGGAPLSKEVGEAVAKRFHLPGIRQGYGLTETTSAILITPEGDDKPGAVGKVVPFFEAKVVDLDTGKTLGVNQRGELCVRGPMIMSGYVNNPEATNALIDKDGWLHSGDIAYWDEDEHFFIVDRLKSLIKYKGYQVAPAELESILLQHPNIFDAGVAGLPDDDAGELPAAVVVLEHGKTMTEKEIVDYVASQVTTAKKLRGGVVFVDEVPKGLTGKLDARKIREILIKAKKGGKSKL
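Purified P. pyralis luciferase (10nM final) with 10uM D-luciferin and 10uM ATP (Km levels) in 50mM Tris acetate pH 7.5, 10mM Mg acetate, 0.01% Tween-20, 0.05% BSA; qHTS 6-point titration, ~60 µM downward; luminescence read.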
* = called active by the depositor; ? = inconclusive; . = not tested or not shown; [ ] = remark or other dose. The call rests on the fitted dose curve; in most records, active means well fitted curve in the direction sought with a large enough effect; inconclusive means small, poorly fitted or top-dose-only effect, or another doubt; inactive means no such curve, though single readings can be large; an effect the other way counts as inactive or inconclusive. Potency means the concentration at half of the fitted maximal effect.

SMILES	NPC1 prom act	Luc counter	SMN2 splice up	Rab9 promoter act	ELG1 genotoxic	FLuc modulator
Cc1ccc(SCC(=O)Nc2cccc(NC(=O)c3ccco3)c2)cc1	-1%	0%	-15%	4%	-3%	19µM*
O=S(=O)(N/N=C1\CC(c2ccccc2)Oc2ccccc21)c1ccccc1 (stereo unspecified)	0%	2%	-11%	-7%	-6%	-10%
C/C(CCC(=O)OC[C@H]1O[C@H](C#Cc2ccccc2)C=C[C@@H]1Oc1ccc(C)cc1)=N\O[C@@H](C)CN1CCCCc2nc(C)c(C)cc21	1%	-4%	-27%	-3%	-1%	4%
CCN(CC)S(=O)(=O)c1cc(OC)c(Cl)cc1OC	-1%	-1%	8%	-2%	0%	5%
Cc1ccc(OCC(=O)NCC(=O)Nc2ccc(F)cc2)c([N+](=O)[O-])n1	-4%	1%	0%	1%	-3%	6%
CSCCC(NC(=O)c1ccc([N+](=O)[O-])cc1Cl)C(=O)OC(C)C(=O)NCc1ccco1 (stereo unspecified)	-5%	.	.	0%	1%	-3%
Cc1ccc(S(=O)(=O)Nc2ccc(N=Nc3ccc(O)cc3)cc2)cc1	1%	-3%	16%	-4%	4%	-11%
O=C(/C=C/c1ccc(F)cc1)N1CCCc2ccccc21	21%	1%	-10%	?	13%	?
COc1ccc(C(=O)O/N=C(/C)c2cccs2)cc1	-3%	13µM*	-3%	-2%	2%	0.076µM*
Cc1cc(C)c(NC(=O)COC(=O)CCc2ccc(S(=O)(=O)N3CCCCC3)cc2)c(C)c1	0%	.	.	-2%	1%	1%
O=C(OCc1nnc(-c2ccccc2)o1)c1cccc(-n2cnnn2)c1	1%	.	.	8%	4%	5%
CC(=O)N1CCC(N(Cc2ccco2)C(=O)Nc2cccc(C)c2)CC1	.	.	.	.	.	-1%
COc1ccc(OC)c(-n2nnc(-c3nc(-c4ccc5c(c4)OCO5)no3)c2C)c1	.	.	.	.	.	6%
COc1cccc(/C=N/n2c(=O)[nH]c3ccccc32)c1OC	19%	0%	?	29%	15%	9.5µM*
Clc1ccc(-c2[nH]ncc2N=Nc2ccccc2)cc1	-1%	.	.	-6%	4%	-4%
CN(CCOc1ccc(Cl)cc1)C(=O)c1cc(-c2ccco2)nc2ccccc12	-4%	.	.	0%	-46%	-22%
O=C1NC(=S)S/C1=C/c1ccc(N2CCOCC2)o1	11%	?	-26%	11%	15%	9.5µM*
C#CCOC(=O)Nc1cccn(Cc2c(Cl)cccc2Cl)c1=O	-21%	-4%	8%	-6%	-3%	17µM*
C/C=C\C=C/C(=O)Nc1cccc(C2=NOC3(C2)C[C@@H](C(N)=O)N(C(=O)c2ccc(Cl)cc2)C3)c1 (stereo partly specified)	3%	.	.	9%	3%	15µM*
CCOc1cccc2cc(-c3nc(-c4ccccc4C)no3)c(=O)oc12	.	.	.	.	.	0.54µM*
Cc1cc(NC(=O)C(C)C)ncc1NC(=O)c1ccccn1	?	-3%	13µM*	3.2µM*	?	?
O=C(COc1ccc(Cl)cc1Cl)Nc1ccc(CN2CCOCC2)cc1	-1%	.	.	-3%	1%	-19%
COc1ccccc1C(=O)OCc1cc(=O)n2c(C)csc2n1	.	.	.	.	.	19µM*
OC1(c2ccccc2)c2ccccc2-c2ncccc21 (stereo unspecified)	-1%	0%	22%	2%	-1%	0%
Cn1ccnc1SCC(=O)Nc1ccc2ccccc2c1	1.3µM*	0%	6.3µM*	1.6µM*	1.3µM*	5.4µM*
SMILES	NPC1 prom act	Luc counter	SMN2 splice up	Rab9 promoter act	ELG1 genotoxic	FLuc modulator
Cc1nc(SCC(=O)Nc2ccc(OCc3ccccc3)cc2)n[nH]1	27%	-3%	.	?	15%	12µM*
Cc1cc(N2CCOCC2)ccc1/C=C1\NC(=O)N(CC(=O)Nc2ccc(F)cc2)C1=O	?	3%	18%	?	13%	?
Oc1ccccc1-c1nnc(COc2ccc(Cl)cc2Cl)o1	-1%	-3%	?	19%	13µM*	?
O=C(CN(C(=O)CCC(=O)Nc1nccs1)c1cccc(F)c1)NCCc1ccccc1	-32%	.	.	-2%	11%	1%
CCn1c(=O)c2sccc2n2c(CCCC(=O)NCCc3ccc(S(N)(=O)=O)cc3)nnc12	-1%	.	.	3%	6%[9.26 µM]	0%
Cc1cccc(NC(=O)c2ccc(C(=O)Nc3cccc(C)c3)nc2)c1	11%	-3%	-31%	12%	-2%	-12%
COc1cc(C(=O)NCC2(N(C)C)CCCCC2)ccc1OCc1ccccc1	2%	.	.	-1%	-1%	4%
O=C(CCS(=O)(=O)c1ccccc1)Nc1ccc2c(c1)OCO2	?	-1%	.	?	?	27µM*
CCOc1ccc(OCCC(=O)N(CC)CC(=O)NCc2cccs2)cc1	-4%	.	.	0%	1%	-16%
CCOc1ccccc1NS(=O)(=O)c1c(C)noc1C	3%	-2%	28%	2%	23µM*	-3%
C[N+](C)(CCCOc1ccccc1)c1ccccc1	.	3%[17.1 µM]	-15%[20.6 µM]	.	.	.
O=C1C2CC=CCC2C(=O)N1Cc1nnc(-c2ccccc2Br)o1 (stereo unspecified)	0%	.	.	2%	8%	?
Nc1cc(N)nc(SCc2ccccc2)n1	?	-2%	11µM*	2.8µM*	?	19µM*
COc1ccc(OCc2nc3ccccc3[nH]2)cc1	1.6µM*	?	11µM*	0.56µM*	1.8µM*	3.4µM*
CC(C)(CO[C@H]1C[C@H]2CC[C@@]1(C)C2(C)C)[N+](=O)[O-]	.	-2%[7.66 µM]	-16%[9.22 µM]	.	.	.
O=C(NCc1cccs1)c1ccncc1	-1%	4%	4%	3%	-3%	1%
Cc1cc(/C=C2\Cc3ccccc3C2=O)c(C)n1-c1ccccc1	10%	-17%	4.5µM*	-1%	1.2µM*	0.19µM*
COC(=O)C1=C(O)/C(=C\c2ccc(OCC(=O)Nc3ccccc3)cc2)N=C1C	-2%	.	.	-2%	3%	24µM*
O=C(NCc1cccs1)c1cc(-c2ccccc2)on1	2.5µM*	0%	25µM*	2.5µM*	7.3µM*	?
CCc1ccc(OCc2ccc(C(=O)O)o2)cc1	?	.	.	?	?	2.1µM*
O=S(=O)(c1cccc(C(F)(F)F)c1)n1c(/C=C/c2ccccc2)nc2ccccc21	.	.	.	.	.	12µM*
